ELG1 repair inh: qHTS screen for small molecules that inhibit ELG1-dependent DNA repair in human embryonic kidney (HEK293T) cells expressing luciferase-tagged ELG1; hit rate 2.3% among 330,000; Potency, µM (series often up to 46.1 µM), most hits filed as inhibitors; AID 504467, 2011; HEK293T ELG1-luciferase reporter, luminescence, 16 h; DNA damage induced by 5-fluorouridine; note: nearly all actives have a fitted effect of over 55% in size
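Quantitative HTS, concentration-response format. 2,000 cells/well co-treated with 5-fluorouridine and compound, 16 hr in 5% CO2 at 37 °C; ONE-Glo luminescence read after 30 min.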
IL1B secr inh: qHTS for Inhibitors of Inflammasome Signaling: IL-1-beta AlphaLISA Primary Screen | THP-1 LPS/ATP IL-1B secretion, AlphaLISA, 16 h; active compounds read low | hit rate 4.7% among 360,000 | AID 743279, 2014 | activity change, % at 57.5 µM; in the data active = activity change below about -50%; inconclusive = mostly about -30% to -49%
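THP-1 cells pretreated 1 hr with compounds (up to 57.5 uM final), then stimulated with LPS (250 ng/mL final) plus ATP (1.25 mM final); secreted IL-1B measured by AlphaLISA after 16 hr, decreased signal indicating inhibition.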
TDP1 block: qHTS Assay for Inhibitors of Tyrosyl-DNA Phosphodiesterase (TDP1). hit rate 0.28% among 350,000. recombinant TDP1, AlphaScreen DNA substrate cleavage. Potency, µM (top dose mostly 130 µM), usual class: inhibitors. AID 485290, 2010; note: nearly all actives have a fitted effect of over 40% in size
Target sequence (Q9NUW8 whole entry, looked up): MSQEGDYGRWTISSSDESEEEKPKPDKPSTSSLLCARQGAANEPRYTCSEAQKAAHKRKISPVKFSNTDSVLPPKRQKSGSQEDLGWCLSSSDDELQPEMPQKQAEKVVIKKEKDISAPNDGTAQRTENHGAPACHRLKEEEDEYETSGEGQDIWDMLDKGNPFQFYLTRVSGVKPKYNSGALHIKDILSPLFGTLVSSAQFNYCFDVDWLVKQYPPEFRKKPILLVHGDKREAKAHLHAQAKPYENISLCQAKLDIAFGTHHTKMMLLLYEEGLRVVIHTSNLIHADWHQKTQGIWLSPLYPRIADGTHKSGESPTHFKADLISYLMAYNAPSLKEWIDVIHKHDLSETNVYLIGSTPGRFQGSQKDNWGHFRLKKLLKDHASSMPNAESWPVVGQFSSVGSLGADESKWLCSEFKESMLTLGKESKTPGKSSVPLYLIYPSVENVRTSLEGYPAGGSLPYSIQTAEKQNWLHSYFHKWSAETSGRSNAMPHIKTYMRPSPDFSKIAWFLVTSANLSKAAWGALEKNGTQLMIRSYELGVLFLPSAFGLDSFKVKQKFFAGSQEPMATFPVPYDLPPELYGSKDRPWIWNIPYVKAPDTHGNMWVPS
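Tdp1 1 nM final; 15 min RT w/ cpd; substrate 15 nM, 5 min; beads 10 ug/ml, 10 min; AlphaScreen read. Neg ctrl: no enzyme.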
TDP1 cell CPT: qHTS for Inhibitors of human tyrosyl-DNA phosphodiesterase 1 (TDP1): qHTS in cells in presence of CPT | chicken DT40 Tdp1-/-;hTDP1 cells + 20 nM CPT, ATP luminescence, 48 h | AID 686979, 2013 | hit rate 12% among 420,000 | Potency, µM (highest dose often 46.2 µM), hits mostly inhibitors; note: nearly all actives have a fitted effect of over 55% in size
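Chicken DT40 Tdp1-/- cells stably complemented with human TDP1 were seeded at 400 cells/well in medium containing 20 nM camptothecin, exposed to pin-transferred compounds, and grown at 37 °C for at least 48 hr. Viability was read as ATP luminescence.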
Giardia killer: Small Molecules that selectively kill Giardia lamblia: qHTS; Giardia lamblia trophozoite viability; activity change, % at 7.66 µM, hits read low; hit rate 0.15% among 340,000; AID 540267, 2011; in the data active = activity change below about -80%; inconclusive = between about -30% and that limit;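 note: parasites exposed to compound for two days anaerobically before the ATP read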
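Anaerobic 48 hrs incubation at 37 deg C of 100 trophozoites/well with test compounds; ATPLite 1-Step luminescence, 15-30 min RT, reports cellular ATP as viability.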
TDP1 cell noCPT: qHTS for Inhibitors of human tyrosyl-DNA phosphodiesterase 1 (TDP1): qHTS in cells in absence of CPT | DT40 Tdp1-/- hTDP1 cells, no CPT, ATP luminescence, 48 h | Potency, µM (highest dose often 46.2 µM), hits mostly inhibitors | hit rate 15% among 420,000; note: nearly all actives have a fitted effect of over 55% in size
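Readout: luminescence from CellTiter-Glo after 30 min in the dark at RT. Cells: DT40 Tdp1-/- with stable hTDP1, 400/well. Exposure: compounds alone, ≥48 hr, 37 °C.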
Hits are given with their value; [ ] = dose if it differs, or a comment. Compounds with a hit are over-represented: about 19% of the library has one in this group of screens. Unless noted, calls come from the whole dose curve; as a rule, active = well fitted curve in the direction sought with a large enough effect; inconclusive = small, poorly fitted or top-dose-only effect, or another doubt; inactive = no such curve, though single readings can be large; an effect the other way counts as inactive or inconclusive.

For CCOC(=O)C(Oc1ccc2c(-c3ccccc3)cc(=O)oc2c1C)c1ccccc1 (stereo not given) the results were ELG1 repair inh inactive, IL1B secr inh inactive, TDP1 block inactive, TDP1 cell CPT inconclusive, Giardia killer inactive and TDP1 cell noCPT inconclusive.
For CC1CCc2sc(C(=O)N(C)CC(=O)Nc3ccc(N4CCOCC4)cc3)cc2C1 (stereo not given) the results were ELG1 repair inh inactive, IL1B secr inh inactive, TDP1 block inactive, TDP1 cell CPT inconclusive, Giardia killer inactive and TDP1 cell noCPT inactive.
Screening COCCCNC(=S)N1CCN(c2ccc([N+](=O)[O-])cc2)CC1 returned ELG1 repair inh inconclusive, IL1B secr inh inactive, TDP1 block inactive, TDP1 cell CPT 16.4µM, Giardia killer inactive and TDP1 cell noCPT 8.2µM.
`Cc1ccnn1CC(=O)N1CCOc2c(cc(-c3ncc(C(F)(F)F)cc3Cl)cc2OCC2CCCO2)C1` (stereo not given) gave TDP1 cell CPT inactive and TDP1 cell noCPT inactive.
Screening CCOC(=O)c1c(CSc2ccc(CC)cc2)oc2ccc(O)c(CN(C)C)c12 returned ELG1 repair inh inactive, IL1B secr inh -101, TDP1 cell CPT 8.2µM, Giardia killer inactive and TDP1 cell noCPT 7.3µM.
Screening COc1ccc(NC(=O)N2CC[C@@]3(CCCN(C(C)=O)C3)C2)cc1 returned TDP1 cell CPT inconclusive and TDP1 cell noCPT inactive.
CCOC(=O)N1CCN(S(=O)(=O)c2ccc(C)cc2)C1c1ccccc1 (stereo not given) was read as ELG1 repair inh 26µM, IL1B secr inh inactive, TDP1 block inactive, TDP1 cell CPT inconclusive, Giardia killer inactive and TDP1 cell noCPT inconclusive.
`Cc1ccc(C(C)C)c(OCC(=O)NCC2(N3CCOCC3)CCCCC2)c1` gave TDP1 block inactive, TDP1 cell CPT 9.2µM and TDP1 cell noCPT 7.31µM.
CCN(CC)C(=O)Cn1c(=O)n(CCCCCC(=O)NCc2ccccc2)c(=O)c2sccc21 was read as TDP1 block inactive, TDP1 cell CPT inactive and TDP1 cell noCPT inactive.
CCOC(=O)C1=C(O)/C(=C\c2ccc(CNC(=O)C(=O)Nc3ccccc3)o2)N=C1C was read as ELG1 repair inh inactive, IL1B secr inh inactive, TDP1 block inactive, TDP1 cell CPT inactive, Giardia killer inactive and TDP1 cell noCPT inactive.
`CN1CCN(c2nc(-c3ccccc3)nc(-c3ccccc3)c2C#N)CC1` gave ELG1 repair inh inconclusive, IL1B secr inh -96.1, TDP1 block inactive, TDP1 cell CPT inconclusive, Giardia killer inactive and TDP1 cell noCPT inconclusive.
Oc1ccccc1N=Nc1ccccc1O was read as ELG1 repair inh inconclusive, IL1B secr inh inactive, TDP1 block inactive, TDP1 cell CPT 4.6µM, Giardia killer inactive and TDP1 cell noCPT 4.6µM.
CCc1ccc2occ(CC(=O)Nc3nnc(SC)s3)c2c1 was read as TDP1 block inactive, TDP1 cell CPT inactive and TDP1 cell noCPT inactive.
O=C(Cc1ccccc1)NC(NC(=S)Nc1cc(Cl)ccc1Cl)C(Cl)(Cl)Cl (stereo not given) was read as ELG1 repair inh inactive, IL1B secr inh inactive, TDP1 block inactive, TDP1 cell CPT inactive, Giardia killer inactive and TDP1 cell noCPT 23.1µM.
Screening CCOc1ccc(NC(=O)c2ccc3c(c2)OCCO3)cc1S(=O)(=O)N(CC)CC returned ELG1 repair inh inactive, IL1B secr inh inactive, TDP1 block inactive, TDP1 cell CPT inconclusive, Giardia killer inactive and TDP1 cell noCPT inconclusive.
CCN(CC)CCCNC(=O)CN1C(=O)COc2ccc(S(=O)(=O)N3CCC(C)CC3)cc21 was read as TDP1 block inactive.
Screening Cc1nc2sccn2c(=O)c1S(=O)(=O)Nc1ccc(N2CCOCC2)c(Cl)c1 returned ELG1 repair inh inactive, IL1B secr inh inactive, TDP1 block inactive, TDP1 cell CPT 18.4µM, Giardia killer inactive and TDP1 cell noCPT 29.1µM.
`COc1ccc(C(=O)c2[nH]c(N)c(C(=O)NCCc3c[nH]c4ccccc34)c2-c2ccc(Cl)c(F)c2)cc1` gave IL1B secr inh inactive, TDP1 cell CPT inconclusive and TDP1 cell noCPT 18µM.
Oc1ccc2ccccc2c1/C=N/Nc1nnc(-c2ncc[nH]2)c2ccccc12 was read as ELG1 repair inh inconclusive, IL1B secr inh inactive, TDP1 block inactive, TDP1 cell CPT 5.17µM, Giardia killer inactive and TDP1 cell noCPT 5.17µM.
COc1ccc(C(C)=O)cc1Cn1c(C)c(C(=O)NCc2cccc(C(F)(F)F)c2)sc1=O was read as IL1B secr inh inactive, TDP1 cell CPT inconclusive and TDP1 cell noCPT inconclusive.
Screening CC1CCCN(CCCN2C(=O)C3C(C(=O)Nc4ccc(Cl)cc4)C4C=CC3(O4)C2C(=O)NC2CCCCC2)C1 (stereo not given) returned ELG1 repair inh inactive, IL1B secr inh inconclusive, TDP1 block inactive, TDP1 cell CPT inactive, Giardia killer inactive and TDP1 cell noCPT inactive.
CCOC(=O)c1c(CSc2ccccc2)oc2cc(Br)c(O)c(CN(C)C)c12 was read as ELG1 repair inh inactive, IL1B secr inh inactive, TDP1 block inactive, TDP1 cell CPT 16.4µM, Giardia killer inactive and TDP1 cell noCPT inconclusive.
Screening CC(C)C(=O)N1c2nc(C(C)C)nn2C2(CCCCC2)[C@@H]2CCCC[C@@H]21 returned TDP1 block inactive, TDP1 cell CPT 6.5µM and TDP1 cell noCPT 4.6µM.
For COc1cccc(Cn2c(=O)c(-c3ccc(Cl)cc3)nc3cnc(N4CCN(C)CC4)nc32)c1 the results were TDP1 cell CPT inactive and TDP1 cell noCPT inactive.
`Cc1c(C)n(Cc2ccc(F)cc2)c2ccc(C(=O)NCCN3CCOCC3)cc12` gave ELG1 repair inh inactive, IL1B secr inh inactive, TDP1 block inactive, TDP1 cell CPT inconclusive, Giardia killer inactive and TDP1 cell noCPT 16µM.
For Cc1ccc(C)c(N(C)S(=O)(=O)c2ccc3[nH]cc(C(=O)NCCN4CCOCC4)c(=O)c3c2)c1 the results were ELG1 repair inh inactive, IL1B secr inh -63, TDP1 block inactive, TDP1 cell CPT inactive, Giardia killer inactive and TDP1 cell noCPT inconclusive.
For O=C(Nc1ccncc1)c1ccc(C(=O)Nc2ccncc2)cc1 the results were ELG1 repair inh inactive, IL1B secr inh inactive, TDP1 block inactive, TDP1 cell CPT inactive, Giardia killer inactive and TDP1 cell noCPT inactive.
For Oc1cccc2ccc[n+](CC(O)CBr)c12 (stereo not given) the results were TDP1 cell CPT inactive and TDP1 cell noCPT inactive.
COc1ccccc1Cc1nc2ccccc2nc1SCC(=O)NCc1ccc(F)cc1 was read as TDP1 block inactive, TDP1 cell CPT inactive and TDP1 cell noCPT inactive.
`CCC(C)Nc1nc(-c2ccccn2)nc2ccccc12` (stereo not given) gave ELG1 repair inh inconclusive, IL1B secr inh inactive, TDP1 cell CPT 4.11µM, Giardia killer inactive and TDP1 cell noCPT 3.66µM.

Screening data: PubChem BioAssay, National Center for Advancing Translational Sciences (NCATS)
